Laboratory results from PubChem BioAssay.

These compounds were tested on glycogen synthase kinase-3 (GSK3A per assay name; protocol says GSK3B) (assay: GSK3 binders on small-molecule microarrays, primary screen, biochemical, small-molecule microarray, 635 nm fluorescence, GSK3A (AID 1103; further: the record names both GSK3A and GSK3B)). Conditions: small-molecule microarray binding, fluorescence 635 nm; higher = more signal.
CCOC(=O)[C@H]1C/C=C/C[C@H](C(=O)OCC)C(=O)O[C@H]2[C@@H](OC)O[C@H](CO)[C@@H](OC(=O)Nc3ccc4c(c3)OCO4)[C@@H]2OC1=O gave a composite z-score of 0.677.
Work on COCC(=C=CC[C@@H](O)c1ccc(CO)o1)CCO yielded a composite z-score of 0.0348.
Cc1cc(C)c(C(O)C2C=CC3C(=O)N(c4ccccc4)C(=O)C3N2Nc2ccc(C#N)cc2)c(C)c1 (stereo not drawn) was tested, and the composite z-score was 1.22.
Work on COc1ccc(C#Cc2ccc3c(c2)[C@]2(C(=O)N3)[C@H](c3ccc(O)cc3)N3[C@H](c4ccccc4)[C@H](c4ccccc4)OC(=O)[C@H]3[C@@H]2C(=O)N2CCCCCCC2)cc1 yielded a composite z-score of 1.33.
Compound O=C1C2C=CC(C(O)c3ccc(F)cc3)N(Nc3ccccc3)C2C(=O)N1c1ccccc1 (stereo not drawn) has a composite z-score of -0.0052.
In the case of COc1cc2c(cc1OC)CN(C(=O)[C@@H]1[C@H]3C(=O)O[C@H](c4ccccc4)[C@H](c4ccccc4)N3[C@H](c3ccccc3OCCO)[C@@]13C(=O)Nc1ccc(C#CCNC(N)=O)cc13)CC2, the composite z-score is reported as 1.08.
In the case of Cc1ccc(F)cc1S(=O)(=O)N[C@@H]1CCN(Cc2ccc(-c3ccccc3)cc2)C1, the composite z-score is reported as 0.205.

These compounds were tested against Epidermal growth factor receptor (Homo sapiens) (UniProt P00533) (assay: EGFR binders on small-molecule microarrays, primary screen, biochemical, small-molecule microarray, 635 nm fluorescence (AID 1104;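 further: score merges 667 nm emission intensity with spot signal to noise over triplicate slides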)). Conditions: EGFR binding, higher = more signal.
Sequence of Epidermal growth factor receptor (Homo sapiens) (P00533 whole entry, looked up): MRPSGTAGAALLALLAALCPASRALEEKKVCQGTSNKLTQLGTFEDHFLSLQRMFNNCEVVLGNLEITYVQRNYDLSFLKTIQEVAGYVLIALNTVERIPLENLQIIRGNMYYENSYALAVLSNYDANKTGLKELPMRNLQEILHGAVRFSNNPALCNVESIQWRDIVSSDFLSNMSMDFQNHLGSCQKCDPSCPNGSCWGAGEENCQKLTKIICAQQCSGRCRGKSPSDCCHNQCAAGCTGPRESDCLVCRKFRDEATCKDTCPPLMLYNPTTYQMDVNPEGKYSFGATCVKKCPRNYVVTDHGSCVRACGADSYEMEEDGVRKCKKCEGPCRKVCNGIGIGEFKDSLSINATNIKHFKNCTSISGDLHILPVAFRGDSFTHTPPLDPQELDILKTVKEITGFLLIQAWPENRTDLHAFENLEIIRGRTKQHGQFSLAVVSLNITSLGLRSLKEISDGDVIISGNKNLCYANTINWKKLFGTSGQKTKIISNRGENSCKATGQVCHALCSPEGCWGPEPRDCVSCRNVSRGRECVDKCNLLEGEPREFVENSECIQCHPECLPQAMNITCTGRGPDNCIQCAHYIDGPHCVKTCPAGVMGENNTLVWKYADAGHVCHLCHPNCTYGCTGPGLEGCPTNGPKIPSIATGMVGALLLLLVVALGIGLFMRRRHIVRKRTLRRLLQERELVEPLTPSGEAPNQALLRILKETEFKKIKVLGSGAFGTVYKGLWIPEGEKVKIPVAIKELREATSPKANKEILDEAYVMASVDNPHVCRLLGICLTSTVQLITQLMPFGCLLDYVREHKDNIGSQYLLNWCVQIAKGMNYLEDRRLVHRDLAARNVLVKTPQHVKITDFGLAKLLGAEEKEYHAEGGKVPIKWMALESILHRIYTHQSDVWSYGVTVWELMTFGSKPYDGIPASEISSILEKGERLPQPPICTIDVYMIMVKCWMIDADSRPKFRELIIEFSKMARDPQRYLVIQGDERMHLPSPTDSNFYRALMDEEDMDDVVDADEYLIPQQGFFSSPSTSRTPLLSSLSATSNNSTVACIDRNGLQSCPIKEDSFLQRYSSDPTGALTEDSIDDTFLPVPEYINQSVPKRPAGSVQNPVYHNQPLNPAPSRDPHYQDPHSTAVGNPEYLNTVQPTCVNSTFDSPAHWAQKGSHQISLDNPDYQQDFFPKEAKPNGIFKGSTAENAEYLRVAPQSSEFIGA
CCOC(=O)C[C@H]1[C@H](OC(=O)c2ccc(-c3ccccc3)cc2)[C@@H](NC(=O)Cc2ccc(OC)cc2)c2cc(OCCCO)ccc2N1C(=O)c1ccc2ccccc2n1 gave a composite z-score of -0.127.
In the case of C=CC[C@@]1(C(=O)NCC(O)CO)N=C(c2ccc(OCCCO)cc2)O[C@@H]1c1ccccc1N=[N+]=[N-] (stereo partly drawn), the composite z-score is reported as -0.656.
In the case of CCCCC=C[C@@H](NC(=O)c1ccco1)c1ccccc1, the composite z-score is reported as 0.12.
CC(C)(C)OC(=O)CC[C@@]1(C(=O)NCCN2CCOCC2)N=C(c2ccc(OCCCO)cc2)O[C@@H]1c1ccccc1 was tested, and the composite z-score was 0.335.
With CC(C)(C)N1CC=CC23O[C@@H]4C=CCOC(=O)[C@@H]4[C@H]2C(=O)N(CCCCCO)[C@@H]3C1=O (stereo partly drawn) the composite z-score was -1.63.
COc1ccc(C(O)C2C=CC3C(=O)N(c4ccccc4)C(=O)C3N2Nc2ccc([N+](=O)[O-])cc2)cc1OCc1ccccc1 (stereo not drawn) gave a composite z-score of 0.534.
In the case of CN(C)C(=O)[C@]1(CCC(=O)OC(C)(C)C)N=C(c2ccc(OCCCO)cc2)O[C@@H]1c1ccccc1N=[N+]=[N-], the composite z-score is reported as 0.17.
In the case of O=C1OCC=C[C@H]2OC34C=CCN(c5ccc6ccccc6c5)C(=O)[C@H]3N(CCCO)C(=O)[C@@H]4[C@@H]12 (stereo partly drawn), the composite z-score is reported as -1.15.
In the case of COC(=O)c1c(CC[C@@H](CO)NC(=O)N[C@@H](Cc2ccccc2)Cn2cc(C3(O)CCCCC3)nn2)oc(C(C)=O)c1C(=O)OC, the composite z-score is reported as 0.346.
C=CCOC(=O)[C@H]1[C@@H]2C(=O)O[C@@H](c3ccccc3)[C@@H](c3ccccc3)N2[C@@H](c2ccc(OCCOC(=O)[C@@H]3C[C@@H]4C(=O)NCC(=O)N4[C@@H]3c3ccc(O)cc3)cc2)[C@]12C(=O)Nc1ccccc12 gave a composite z-score of 0.457.
Work on [N-]=[N+]=NCc1ccccc1[C@H]1OC(c2ccc(OCCCO)cc2)=N[C@@]1(CCS(=O)(=O)c1ccccc1)C(=O)N1CCOCC1 yielded a composite z-score of 0.267.
N[C@@H](Cc1ccccc1)Cn1cc(-c2ccccc2)nn1 was tested, and the composite z-score was 0.0157.
With CC(C)CNC(=O)[C@@]1(c2ccc([N+](=O)[O-])cc2)CC(=O)N(CC23CC4CC(CC(C4)C2)C3)[C@@H]1c1ccc(CO)cc1I the composite z-score was 0.578.
O=C(CCN1CCOCC1)c1cccc(O)c1 showed a composite z-score of 1.74.
Work on COC(=O)C(CC#Cc1ccc2c(c1)[C@]1(C(=O)N2)[C@H](c2ccc(OCCO)cc2)N2[C@H](c3ccccc3)[C@H](c3ccccc3)OC(=O)[C@H]2[C@@H]1C(=O)NC[C@H](O)c1ccccc1)C(=O)OC yielded a composite z-score of 0.0713.
For C#CCN(C(/C=C/c1ccccc1)CO)C(C(=O)O)c1ccccc1 (stereo not drawn), the composite z-score was -0.0139.
Compound COc1ccc(C(=O)Nc2cccc(CN3C(=O)[C@@]4(O[C@@H](CCn5cc(CCO)nn5)[C@H]([Si](C)(C)c5ccc(OC)cc5)[C@H]4C)c4ccccc43)c2)cc1 has a composite z-score of 0.558.
O=C(CS)NCCCCCCNC(=O)[C@@H]1C[C@@H]2C(=O)N3CCC[C@H]3C(=O)N2[C@@H]1c1ccc(O)cc1 was tested, and the composite z-score was -0.226.
CCCNC(=O)[C@@]1(c2ccc([N+](=O)[O-])cc2)CC(=O)N(CC23CC4CC(CC(C4)C2)C3)[C@@H]1c1ccc(CO)cc1 gave a composite z-score of 0.533.
For CC(C)c1ccc(NN2C(C(O)c3c(F)cccc3Cl)C=CC3C(=O)N(c4ccccc4)C(=O)C32)cc1 (stereo not drawn), the composite z-score was 0.389.
COc1ccc([Si](C)(C)[C@@H]2[C@@H](CCn3cc([C@H](O)c4ccccc4)nn3)O[C@]3(C(=O)N(Cc4ccc(N5C(=O)c6cccc7cccc5c67)cc4)c4ccccc43)[C@H]2C)cc1 was tested, and the composite z-score was -0.471.
